Screening data deposited in PubChem by National Center for Advancing Translational Sciences (NCATS).
Only some compounds are listed: those with a hit (about 19% of all), similar ones and a draw of the others.
IL1B secr inh: qHTS for Inhibitors of Inflammasome Signaling: IL-1-beta AlphaLISA Primary Screen. activity change, % at 57.5 µM. THP-1 LPS/ATP IL-1B secretion, AlphaLISA, 16 h; hits give low values. actives 4.7% (n = 360,000); in the data active means activity change below about -50%; inconclusive means mostly about -30% to -49%
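THP-1 cells pretreated 1 hr with compounds (up to 57.5 uM final), then stimulated with LPS (250 ng/mL final) plus ATP (1.25 mM final); secreted IL-1B measured by AlphaLISA after 16 hr, decreased signal indicating inhibition.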
Giardia kill: Small Molecules that selectively kill Giardia lamblia: qHTS; activity change, % at 7.66 µM, hits read low; Giardia lamblia trophozoite viability; actives 0.15% (n = 340,000); in the data active means activity change below about -80%; inconclusive means between about -30% and that limit;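 further: parasites exposed to compound for two days anaerobically before the ATP read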
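ATP-content bioluminescence gauges trophozoite survival. Cells (100/well) receive compound and incubate anaerobically for 48 hrs at 37 deg C; detection reagent follows for 15-30 min at room temperature.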
ELG1 DNA repair: qHTS screen for small molecules that inhibit ELG1-dependent DNA repair in human embryonic kidney (HEK293T) cells expressing luciferase-tagged ELG1 | Potency, µM (titrated, usually from 46.1 µM), inactives show top-dose activity change, negative = inhibition, hits mostly inhibitors | actives 2.3% (n = 330,000) | HEK293T ELG1-luciferase reporter, luminescence, 16 h; DNA damage induced by 5-fluorouridine; further: potency means the concentration at half of the fitted maximal effect; nearly all actives have a fitted effect of over 55% in size
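Step one: seed 2,000 cells per well. Step two: pin-transfer compound or DMSO alongside 5-fluorouridine. Step three: incubate 16 hr, 37 °C, 5% CO2. Step four: add ONE-Glo, wait 30 min, read luminescence.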
DT40 TDP1 CPT: qHTS for Inhibitors of human tyrosyl-DNA phosphodiesterase 1 (TDP1): qHTS in cells in presence of CPT. chicken DT40 Tdp1-/-;hTDP1 cells + 20 nM CPT, ATP luminescence, 48 h. Potency, µM (titrated, usually from 46.2 µM), without a hit: at the top dose activity change, negative = growth inhibition, usual class: inhibitors. actives 12% (n = 420,000). AID 686979, 2013; further: potency means the concentration at half of the fitted maximal effect; nearly all actives have a fitted effect of over 55% in size
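Chicken DT40 Tdp1-/- cells stably complemented with human TDP1 were seeded at 400 cells/well in medium containing 20 nM camptothecin, exposed to pin-transferred compounds, and grown at 37 °C for at least 48 hr. Viability was read as ATP luminescence.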
TDP1 inh: qHTS Assay for Inhibitors of Tyrosyl-DNA Phosphodiesterase (TDP1); Tyrosyl-DNA phosphodiesterase 1 (Homo sapiens), Q9NUW8; recombinant TDP1, AlphaScreen DNA substrate cleavage; Potency, µM (top dose mostly 130 µM), for inactives: top-dose activity change, negative = inhibition, actives largely listed as inhibitors; actives 0.28% (n = 350,000); further: potency means the concentration at half of the fitted maximal effect; nearly all actives have a fitted effect of over 40% in size
Target sequence (Q9NUW8 whole entry, looked up): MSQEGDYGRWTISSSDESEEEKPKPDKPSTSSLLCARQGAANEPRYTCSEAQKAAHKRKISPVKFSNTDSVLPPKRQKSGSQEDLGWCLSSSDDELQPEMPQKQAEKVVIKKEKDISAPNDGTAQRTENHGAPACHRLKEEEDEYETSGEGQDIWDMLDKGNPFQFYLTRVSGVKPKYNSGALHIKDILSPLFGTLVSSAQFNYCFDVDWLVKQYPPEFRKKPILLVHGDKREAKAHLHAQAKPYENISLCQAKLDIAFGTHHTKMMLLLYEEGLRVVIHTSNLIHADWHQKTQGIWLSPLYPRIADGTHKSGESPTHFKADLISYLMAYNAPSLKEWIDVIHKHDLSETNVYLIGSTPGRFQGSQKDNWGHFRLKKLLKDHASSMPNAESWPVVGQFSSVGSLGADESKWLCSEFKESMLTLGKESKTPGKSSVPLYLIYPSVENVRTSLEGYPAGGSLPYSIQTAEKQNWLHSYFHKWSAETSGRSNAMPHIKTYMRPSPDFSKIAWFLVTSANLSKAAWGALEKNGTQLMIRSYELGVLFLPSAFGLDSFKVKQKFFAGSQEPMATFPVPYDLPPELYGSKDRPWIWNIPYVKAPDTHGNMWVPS
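E. coli-derived human Tdp1, 1 nM final. Cpd preinc 15 min RT; substrate 15 nM final, 5 min RT; AS bead mix 10 ug/ml final, 10 min RT. Signal loss = tyrosine-FITC cleavage. No-enzyme wells = max signal.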
TDP1 cell noCPT: qHTS for Inhibitors of human tyrosyl-DNA phosphodiesterase 1 (TDP1): qHTS in cells in absence of CPT | DT40 Tdp1-/- hTDP1 cells, no CPT, ATP luminescence, 48 h | Potency, µM (doses to about 46.2 µM), for inactives: at the top dose activity change, negative = growth inhibition, usual class: inhibitors | actives 15% (n = 420,000); further: potency means the concentration at half of the fitted maximal effect; nearly all actives have a fitted effect of over 55% in size
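Chicken DT40 Tdp1-/- cells stably complemented with human TDP1 were seeded at 400 cells/well with DMSO in place of 20 nM camptothecin. After compound pinning, cells grew at least 48 hr at 37 °C; viability read by CellTiter-Glo luminescence.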
The depositor's hits bear a star; ? = inconclusive; . = not tested or not shown; [ ] = remark or other dose. Unless noted, the call rests on the fitted dose curve; in most records, active means well fitted curve in the direction sought with a large enough effect; inconclusive means small, poorly fitted or top-dose-only effect, or another doubt; inactive means no such curve, though single readings can be large; an effect the other way counts as inactive or inconclusive. On the % scale 0 is the no-effect control and ±100 the full control effect.

SMILES | IL1B secr inh | Giardia kill | ELG1 DNA repair | DT40 TDP1 CPT | TDP1 inh | TDP1 cell noCPT
CC(CC(=O)c1ccc(F)cc1)N1CCN(c2ccccc2)CC1 (configuration not stated) | -15.2 | 9.4 | . | 18.4µM* | . | ?
COc1cc(C(=O)OCC#N)ccc1OCc1c(C)noc1C | 81.4 | -1.0 | ? | ? | 2.7% | 23.1µM*
CC1CC(CN)CC(CO)C1 (configuration not stated) | 14.2 | -1.4 | 2.7% | -8.2% | 3.6% | 2.1%
COc1ccc2oc(C(=O)Nc3cccc(S(=O)(=O)N4CCOCC4)c3)c(C)c2c1 | 22.2 | 6.0 | ? | ? | 6.5% | ?
CCCCCCCCCC[n+]1ccc(/C=C/c2c(C)[nH]c3ccccc23)cc1 | . | . | . | 0.562µM* | . | 0.398µM*
CCOC(=O)N1CCN(C(=O)CNC(=O)c2ccc(Br)cc2)CC1 | -1.8 | -6.7 | 4.2% | 2.9% | 3.5% | 1.8%
O=C(CCS(=O)(=O)c1nc(-c2ccc3c(c2)OCO3)cc(C(F)(F)F)n1)Nc1ccc(F)cc1F | . | . | . | ? | 5.9% | 20.6µM*
COc1ccc(/C(O)=C2/C(=O)C(=O)N(c3ccccn3)C2c2ccc(OC)c(OC)c2)cc1 (configuration not stated) | . | -3.1 | 12.2% | 1.1% | 1.4% | 1.6%
O=C(NC1CCCCC1)C(c1ccnc2ccccc12)n1c(=O)c(-c2ccccc2)nc2ccccc21 (configuration not stated) | 54.7 | . | . | 10.3µM* | . | 13µM*
Cc1oc(-c2ccccc2Cl)nc1CSc1nncn2c1cc1occc12 | . | . | . | ? | 7.7% | ?
CN(C)c1ccc(-c2nnn(CC(=O)Nc3ccccc3N3CCOCC3)n2)cc1 | -77.0* | 7.1 | 14.6µM* | ? | 11.7% | ?
CCc1ccc(NC(=O)COC(=O)C2(c3ccc(Cl)cc3)CCCC2)cc1 | 9.0 | 3.1 | -11.9% | 20.6µM* | -2.8% | 20.6µM*
Cn1c(=O)c2sccc2n2c(CCCC(=O)Nc3ccc(F)cc3F)nnc12 | -1.5 | -28.5 | -10.0% | -0.5% | 6.5% | ?
CNC(=O)[C@H]1O[C@H](n2cnc3c(NCc4cccc(I)c4)ncnc32)[C@@H](O)[C@@H]1O | . | . | . | 12.2% | 10.3%[56.1 µM] | ?
COc1ccc(CCNC(=O)c2nc3ncccn3n2)cc1OC | -3.0 | 12.1 | 5.8% | ? | 4.3% | 16.4µM*
CN(Cc1ccccc1)C(=O)c1cc2c(s1)-c1ccc(Cl)cc1SC2 | . | . | . | ? | -12.7% | 23.1µM*
CN(C)S(=O)(=O)c1ccc(NC(=O)CNc2cc(S(=O)(=O)N3CCCC3)ccc2OCC(F)(F)F)cc1 | 10.7 | 19.7 | -26.6% | 20.6µM* | 4.2% | 18.4µM*
CCn1c2ccccc2c2nnc(SCC(=O)N3CC(C)OC(C)C3)nc21 (configuration not stated) | 21.6 | 16.6 | ? | ? | 7.0% | 16.4µM*
Cc1cc(C(=O)Nc2cccnc2)no1 | -13.0 | 10.5 | 3.0% | ? | -2.4% | ?
Cn1cc(-c2coc3c(C(=O)Nc4ccccc4)cccc23)cn1 | -28.8 | . | . | ? | . | ?
O=C1N(CN2CCN(Cc3ccccc3)CC2)c2ccccc2C12OCCCO2 | -0.7 | 20.2 | 4.2% | -2.8% | 5.9% | -10.3%
